Sampled rows, rich in hits. Any-hit rate of the full collection: about 3.9%.
FBA Mtb inh: Mtb FBA enzyme inhibitors, primary screen, biochemical, fluorescence, strain H37Rv | purified M. tuberculosis FBA, fluorescence read-out | Fructose-bisphosphate aldolase (Mycobacterium tuberculosis (strain ATCC 25618 / H37Rv)), … | AID 588726, 2011 | inhibition, % at 1 µM | 360,000 compounds, 2.3% hits; in the data active = inhibition above about 27%;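 also: 0% = vehicle and 100% = reference inhibitor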
Target sequence (P9WQA3 whole entry, looked up): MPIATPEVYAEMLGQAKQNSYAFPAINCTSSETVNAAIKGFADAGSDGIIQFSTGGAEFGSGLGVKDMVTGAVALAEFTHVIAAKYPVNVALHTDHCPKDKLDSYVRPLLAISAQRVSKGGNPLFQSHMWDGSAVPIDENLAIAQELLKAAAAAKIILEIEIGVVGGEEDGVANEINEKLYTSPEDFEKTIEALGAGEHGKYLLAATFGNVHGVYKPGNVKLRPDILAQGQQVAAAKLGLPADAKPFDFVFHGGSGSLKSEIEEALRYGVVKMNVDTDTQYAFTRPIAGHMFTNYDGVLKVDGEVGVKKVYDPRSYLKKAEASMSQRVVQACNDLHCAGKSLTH
PrPC surface inh: inhibitors of human cell surface prion protein PrPC, primary screen, cell-based, TR-FRET | Major prion protein (Homo sapiens), P04156 | TR-FRET read-out | AID 720596, 2013 | 370,000 compounds, 0.43% hits | inhibition, % at 13.8 µM; in the data active = inhibition above about 24%; also: 0% = median of the test wells and 100% = reference compound wells
BH1578 lux ind: inducers of Vibrio cholerae quorum light production without autoinducers, primary screen, BH1578 luxS cqsA deficient, single point | V. cholerae BH1578 lux reporter, luminescence, 6 h | activation, % at 18.7 µM | 350,000 compounds, 0.16% hits | AID 588436, 2011; in the data active = activation mostly above about 9.7%, no sharp cut-off
SARS 3CLpro inh: SARS-CoV 3CLpro protease inhibitors, primary screen, biochemical, quenched FRET; 290,000 compounds, 0.14% hits; recombinant SARS-CoV 3CLpro, quenched FRET peptide cleavage; inhibition, % at 6 µM; in the data active = inhibition above about 12%
GDH-TPI inh: GDH-TPI coupling enzyme inhibitors, primary screen, artefact control for M. tuberculosis FBA inhibitor project, biochemical, absorbance, full deck; GDH-TPI coupled enzyme counterscreen, NADH absorbance; inhibition, % at 4.8 µM; 360,000 compounds, 1.2% hits; in the data active = inhibition above about 30%;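 also: 0% = DMSO wells and 100% = wells lacking the enzyme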
* hit, by the source's call; i = inactive; / = no result shown; + = active, no number.

SMILES	FBA Mtb inh	PrPC surface inh	BH1578 lux ind	SARS 3CLpro inh	GDH-TPI inh
O=C1N=C(N2CCN(Cc3ccccc3)CC2)S/C1=C/c1cccs1	1.6	-0.2	i	4.0	28.0
COC(=O)c1sccc1NC(=O)c1ccccc1C(=O)O	-3.3	-1.5	-0.3	/	-1.5
COc1ccc(/C=C2\N=C(c3ccc(C)cc3)OC2=O)cc1	0.2	-3.0	i	-1.0	6.9
Cc1ccc(N/C=C/C(=O)c2ccc(C)cc2)cc1	3.3	-2.7	1.0	-0.2	5.8
O=C(COC(=O)[C@@H]1CCCN1C(=O)c1cccs1)Nc1cccc(Cl)c1	0.9	8.3	-0.5	/	5.7
O=C(NCc1ccccc1)c1cc(C2CCCN(S(=O)(=O)c3cccs3)C2)on1 (stereo unspecified)	-1.7	11.1	-1.2	/	0.0
O=C(O)c1cc(N/N=C/C=C/c2ccccc2[N+](=O)[O-])ccc1Cl	-9.0	-18.6	-0.4	4.2	38.2*
O=C(O)CCCN1C(=O)C(=O)/C(=C(/O)c2ccc(Cl)cc2)C1c1ccccc1 (stereo unspecified)	3.6	0.0	-0.9	-5.9	41.2*
COc1ccc(-c2cc(=O)c3c(OC)c(OC)c(OC)c(OC)c3o2)cc1	1.9	4.4	-0.3	/	51.0*
O=C(NNC(=S)Nc1cccc2ccccc12)c1cccc(Br)c1	8.8	12.0	-0.6	5.7	35.0*
CN[C@H]1C[C@H]2c3[nH]c4c(-c5cccc(C)c5)cccc4c3CCN2C[C@H]1[C@H](C)O	/	-8.7	/	/	/
O=C(c1ccccc1)N1CCN(c2ccc([N+](=O)[O-])cc2-n2cccc2)CC1	-1.6	-16.8	-0.9	8.3	9.6
Cc1cc(C)n2nc(SCc3ccccc3C(=O)O)nc2n1	-4.8	-6.0	-1.4	5.5	-18.4
Cc1ccc2nc(-c3ccccc3N)[nH]c2c1	+	0.4	-0.3	-3.2	6.3
CSc1ncccc1C(=O)N1CCN(S(=O)(=O)c2cc(C)ccc2C)CC1	0.6	7.3	-0.3	3.2	-7.0
CC(=O)Nc1cccc(C(=O)OCC(=O)N2CCC(c3ccccc3)=N2)c1	0.1	0.4	-0.6	/	-1.1
CC(=O)N1CCN(c2ccc(N=Cc3c(O)n(Cc4ccccc4)c(=O)[nH]c3=O)cc2)CC1	-3.7	-8.3	3.1	-4.5	32.7*
COCCNc1nc(Nc2ccc(C(=O)OC)cc2)c2sccc2n1	5.0	5.8	i	/	31.0*
CCOC(=O)[C@]12CCCCC/C=C\1N(CCc1ccc(Cl)cc1)C(=O)[C@H]2CC(=O)NCc1cccc2ccccc12	/	8.0	/	/	/
O=C(COc1ccc(Cl)cc1Cl)Nc1cccnc1	-1.0	9.3	i	0.7	-1.3
COCCn1c(O)c(/C=N/NC(=O)CSC(=S)N2CCCC2)c(=O)[nH]c1=S	-3.2	6.2	-0.7	/	31.6*
CCn1c2ccccc2c2cc(NC(=O)COC(=O)c3cc(F)ccc3F)ccc21	/	1.5	/	/	/
COc1cc(/C=N/NC(=O)c2ccc(Cl)c(S(N)(=O)=O)c2)ccc1OCC(N)=O	4.0	5.6	-0.4	1.3	43.0*
O=C(CSC(=S)N1CCCC1)N/N=C/c1c(O)[nH]c(=S)[nH]c1=O	6.3	5.0	0.8	/	46.2*
COc1ccc(C(C(=O)NC2CCCCC2)N(Cc2cccnc2)C(=O)c2snc(C(N)=O)c2N)cc1 (stereo unspecified)	11.6	2.7	-0.1	-0.2	13.6
SMILES	FBA Mtb inh	PrPC surface inh	BH1578 lux ind	SARS 3CLpro inh	GDH-TPI inh
O=C(O)CCNC(=O)/C(=C/C=C/c1ccccc1)NC(=O)c1ccccc1	-1.3	-9.3	-0.1	3.1	17.6
Fc1ccc(/C=N/Nc2ncnc3nc[nH]c23)cc1F	-0.8	-11.7	-0.1	-1.3	42.2*
CC(C)C(=O)Nc1nc(-c2ccc(S(=O)(=O)N3CCOCC3)cc2)cs1	59.1*	6.0	-0.4	3.1	1.7
CCc1nnc(NC(=O)CSc2sc3c(O)cc(=O)[nH]c3c2C#N)s1	2.0	20.8	0.3	-8.2	16.1
COc1cccc(CNC(=O)COc2cc3c(c4oc(=O)cc(C)c24)CCC(C)(C)O3)c1	167.7*	3.1	-0.5	1.8	19.6
COc1ccccc1NC(=O)Cn1c(C)nc2c(sc(=S)n2Cc2ccco2)c1=O	0.6	4.6	-0.3	3.1	31.7*
CCN(/N=C/c1cccs1)c1cc(=O)n(C)c(=O)[nH]1	4.9	4.3	i	-0.2	42.5*
O=C(CCN1C(=O)c2ccccc2C1=O)Nc1ccc(-c2nc3ccccc3s2)cc1	3.0	8.2	-0.2	4.0	4.9

Screens from PubChem.
